Hit rate of the full screen: of about 340,000 compounds, about 8,500 (2.5%) were called active. This excerpt belongs to a sample that is enriched for actives. Unmarked numbers belong to inactive results.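 The calls were made as follows: active = melting temperature shift of at least 10% of the positive control shift, at one fixed dose; inactive = the rest.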

The subject of the test is Glutamate receptor ionotropic, NMDA 3A (GRIN3A) ligand-binding domain. Put plainly: NR3A LBD thermal stabilization by compounds – biophysical, differential scanning fluorimetry, uHTS, primary screen (AID 1259313). Conditions: at 25 µM, hits give high values, 0% = protein alone, 100% = glycine-bound protein.
With `CCc1ccccc1N(CC(=O)NCC1CCCO1)C(=O)CCC(=O)Nc1nccs1` (configuration not stated), the Tm shift relative to glycine control is -2.76%. `Cc1cc(C)c2c(c1)c(C)cc1nnc(SCC(=O)NCc3ccco3)n12`: the Tm shift relative to glycine control was 9.65%. As for `CC(C)(C)OC(=O)N1CCC(C(=O)NNC(=O)c2ccc(Cl)cc2Cl)CC1`, the Tm shift relative to glycine control was -2.13%. Take `COc1ccc(CNC(=O)CCCn2nc(C)c([N+](=O)[O-])c2C)cc1`: the Tm shift relative to glycine control is 2.36%. `CCNC(=O)CCc1nc(-c2ccc(C(C)(C)C)cc2)no1`: the Tm shift relative to glycine control was 2.39%. In the case of `CC(C)=CCCC1(C)C=Cc2c(ccc3c2[nH]c2cc(O)c(C)cc23)O1` (configuration not stated) it was 22.5% (active); in that of `COc1cc(OC)cc(C(=O)NC(C(=O)N2CCC2)C(C)C)c1` (configuration not stated), -1.01%. Regarding `CCc1ccc(-c2nn(-c3ccccc3)cc2CSC(=N)N)cc1`, the Tm shift relative to glycine control was -0.35%.

Regarding `CC1=NN(C(C)C)C(=O)C1`, the Tm shift relative to glycine control is -0.17%. For the molecule `Cc1cc(C(=O)N2CCC(C(=O)O)CC2)c(C(F)(F)F)o1`, the Tm shift relative to glycine control was 2.93%. In the case of `CC(=O)NC(Cc1c[nH]c2ccccc12)C(=O)NCCc1ccccc1` (configuration not stated) it was 1.08%. In the case of `COc1ccc(CNC(=O)c2ccc(Br)s2)cc1OC` it was 1.11%; in that of `Nc1nnc(SCC(=O)Nc2ccc3nc(SCC(=O)Nc4ccccc4)sc3c2)s1`, 29.3% (active); in that of `CCc1ccccc1NC(=O)CSc1nnc([C@@H](NC(=O)OC(C)(C)C)C(C)CC)o1` (some centres not stated), -1.3%. For the molecule `CNC(=O)C1CCN(S(=O)(=O)c2c(C)noc2/C=C/c2cccc(C)c2)CC1`, the Tm shift relative to glycine control is 1.97%. In the case of `CCOC(=O)c1sc(=NC(=O)c2ccc(Br)cc2)n(C)c1C` it was -1.61%. As for `CC(=O)CSc1nnc(CSc2ncccn2)n1C1CCCCC1`, the Tm shift relative to glycine control was -1.13%. Consider `Cc1ccc(CNC(=O)CCS(=O)(=O)c2ccc3c(c2)CC(C)N3C(=O)C2CC2)o1` (configuration not stated), for which the Tm shift relative to glycine control is -0.09%. On to `CCCCC1(C(=O)OCC)NC(c2ccc(O)cc2)C2C(=O)N(c3ccccc3)C(=O)C21` (configuration not stated), for which the Tm shift relative to glycine control is -1.17%.

For the molecule `Cc1[nH]n(C)c(=O)c1N=Nc1ccc(S(C)(=O)=O)cc1`, the Tm shift relative to glycine control was 1.71%. In the case of `COc1cccc(NC(=O)COC(=O)/C=C/c2ccco2)c1` it was -0.92%; in that of `COCCn1c(=NC(=O)c2ccccc2[N+](=O)[O-])sc2cc(S(C)(=O)=O)ccc21`, 3.81%; in that of `COc1ccc(CCn2nnnc2C(c2ccccc2)N2CCN(C)CC2)cc1OC` (configuration not stated), 10.2% (active). As for `Cc1n[nH]c(=O)c2c(NC(=O)COC(=O)c3ncc(Cl)c(Cl)c3Cl)oc(C)c12`, the Tm shift relative to glycine control was 4.91%.

For the molecule `COCc1[nH][nH]c(=O)c1C=Nc1ccc(F)cc1F`, the Tm shift relative to glycine control was -2.69%. To `Clc1ccc(Cc2nnc(-c3cccs3)o2)cc1` belongs -0.55%. For `Cn1cc(Cl)c(C(=O)NNC(=S)Nc2cccc(Cl)c2)n1`, the Tm shift relative to glycine control was -11.3%. As to `CC(C)(C)c1ccc(/C=C/C(=O)NCCCn2ccnc2)cc1`, the Tm shift relative to glycine control is -0.74%. Take `COc1ccc(C(=O)CC(=O)C(=O)Nc2cc([N+](=O)[O-])ccc2OC)cc1`: the Tm shift relative to glycine control was 2.73%. As to `Cc1ccc(NC(=O)CSc2nn3c(=O)c(C)nnc3s2)cc1Cl`, the Tm shift relative to glycine control was -1.28%. Turning to `Nc1cc2c(cc1Br)-c1ccc(F)cc1C2=O`, the Tm shift relative to glycine control was -2.14%.

For `CN(CC1CCCN(CCc2cccc(C(F)(F)F)c2)C1)C(=O)c1ccc2nc[nH]c2c1` (configuration not stated), the Tm shift relative to glycine control is 1.25%.

On to `CN(CC(=O)NCCc1ccc(S(N)(=O)=O)cc1)CC(=O)Nc1ccc(F)c(F)c1F`, for which the Tm shift relative to glycine control is -1.98%.

For the molecule `COc1ccc2nc(Nc3nc(-c4cc5ccccc5oc4=O)cs3)sc2c1`, the Tm shift relative to glycine control was 24.7% (active). `O=C(Nc1ccnn1C1CCN(C/C=C/c2ccc(F)cc2)CC1)C1CCCC1`: the Tm shift relative to glycine control is -2.33%. Take `COc1cc(C(=O)Nn2c(CC(C)C)nc3ccccc3c2=O)cc(OC)c1OC`: the Tm shift relative to glycine control was -0.54%. `CN(C)S(=O)(=O)c1ccc(NC(=O)COC(=O)c2n[nH]c3ccccc23)cc1`: the Tm shift relative to glycine control was -2.54%. As for `CN(C(=O)c1cccc(NC(=O)Cc2ccc(NC(=O)C3CCCN(C(=O)C4CC4)C3)cc2)c1)C1CC1` (configuration not stated), the Tm shift relative to glycine control is 1.17%.

On to `O=C(NCc1ccccc1Cl)C1CCCN1S(=O)(=O)c1ccc(F)cc1` (configuration not stated), for which the Tm shift relative to glycine control was 2.13%. With `CCc1ccc(NC(=O)Cn2nnc(C(=O)NCc3ccc(OC)cc3)c2N)cc1`, the Tm shift relative to glycine control is 24.6% (active). For the molecule `Cc1cc(Cl)c(S(=O)(=O)Nc2ccc3c(c2)OCCO3)cc1OCC(N)=O`, the Tm shift relative to glycine control is 5.63%.

Regarding `O=c1c(-c2ccc3c(c2)OCCO3)c(C(F)(F)F)oc2cc(O)cc(O)c12`, the Tm shift relative to glycine control was 6.01%.

In the case of `COc1cc(C(=O)NCC(=O)N2CC=C(c3ccccc3)CC2)cc(OC)c1OC`, the Tm shift relative to glycine control is 0.85%.

As for `O=C1CCCC(O)=C1N=Nc1ccc2ncsc2c1`, the Tm shift relative to glycine control was -0.17%. For `CCOC(=O)c1c(-c2ccccc2)oc2cc(Br)c(O)cc12`, the Tm shift relative to glycine control is 13.8% (active).

As for `O=C(COC(=O)c1c2c(nc3ccccc13)/C(=C\c1cccs1)CCC2)Nc1ccccc1Cl`, the Tm shift relative to glycine control was 14.6% (active). For the molecule `Cc1c(C(=O)Nc2cccc(S(=O)(=O)N3CCOCC3)c2)oc2ccccc12`, the Tm shift relative to glycine control was -5.92%.

These data come from PubChem BioAssay AID1259313 (Sanford-Burnham Center for Chemical Genomics, 2017).
